From PubChem BioAssay
Only some compounds are listed: those with a hit (about 6.6% of all), similar ones and a draw of the others.
GDH-TPI inh: GDH-TPI coupling enzyme inhibitors, primary screen, artefact control for M. tuberculosis FBA inhibitor project, biochemical, absorbance, full deck | GDH-TPI coupled enzyme counterscreen, NADH absorbance | inhibition, % at 4.8 µM | 360,000 compounds, 1.2% hits; in the data active = inhibition above about 30%
Bead autofluor: compound fluorescence in toxin protease inhibitor counterscreen | 360,000 compounds, 3.1% hits | compound autofluorescence counterscreen, microsphere flow cytometry; active compounds read high | fluorescence intensity (concentration not given with the values) | AID 624483; in the data active = fluorescence intensity above about 16000; inconclusive = no clear call, values can overlap the other calls
Anthrax LF inh2: Bacillus anthracis LF protease inhibitors, primary screen, biochemical, multiplex microsphere, MLPCN library | multiplex microsphere protease cleavage assay | Lethal factor (Bacillus anthracis), P15917 | inhibition, % at 10 µM | 360,000 compounds, 0.12% hits
Target sequence (P15917 whole entry, looked up): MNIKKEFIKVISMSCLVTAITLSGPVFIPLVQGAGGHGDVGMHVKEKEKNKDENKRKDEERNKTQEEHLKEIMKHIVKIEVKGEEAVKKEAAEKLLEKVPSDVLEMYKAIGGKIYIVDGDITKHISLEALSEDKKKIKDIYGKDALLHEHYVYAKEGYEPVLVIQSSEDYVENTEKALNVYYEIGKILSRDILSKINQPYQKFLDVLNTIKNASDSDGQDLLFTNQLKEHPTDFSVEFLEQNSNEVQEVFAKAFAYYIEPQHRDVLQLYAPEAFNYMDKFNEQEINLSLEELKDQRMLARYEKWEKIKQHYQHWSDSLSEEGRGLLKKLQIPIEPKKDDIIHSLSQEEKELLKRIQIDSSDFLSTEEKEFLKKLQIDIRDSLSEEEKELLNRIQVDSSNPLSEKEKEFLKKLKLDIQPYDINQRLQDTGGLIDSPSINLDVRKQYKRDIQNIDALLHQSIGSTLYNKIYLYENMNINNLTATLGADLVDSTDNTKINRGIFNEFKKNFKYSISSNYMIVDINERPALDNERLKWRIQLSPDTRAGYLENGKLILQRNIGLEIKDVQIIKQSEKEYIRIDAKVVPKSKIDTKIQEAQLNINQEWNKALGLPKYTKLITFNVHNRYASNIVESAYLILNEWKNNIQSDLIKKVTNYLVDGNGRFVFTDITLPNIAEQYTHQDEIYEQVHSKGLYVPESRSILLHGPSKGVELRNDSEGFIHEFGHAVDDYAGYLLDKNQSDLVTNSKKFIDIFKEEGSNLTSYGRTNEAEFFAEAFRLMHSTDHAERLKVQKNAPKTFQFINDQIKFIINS
BoNT F protease: BoNT/F light chain protease inhibitors, primary screen, biochemical, flow cytometry, MLPCN library. inhibition, % at 10 µM. Multiplex microsphere protease cleavage assay. Botulinum neurotoxin type F light chain protease (Clostridium botulinum). AID 588497, 2011. 360,000 compounds, 0.22% hits; in the data active = inhibition above about 35%, passing the limit was not always enough; inconclusive = no clear call, values can overlap the other calls
BoNT-A LC inh2: BoNT/A light chain protease inhibitors, primary screen, biochemical, flow cytometry, MLPCN library; 360,000 compounds, 0.17% hits; multiplex microsphere protease substrate cleavage; inhibition, % at 10 µM; Botulinum neurotoxin type A light chain protease (Clostridium botulinum A str. ATCC 3502)
Mtb FBA inh: Mtb FBA enzyme inhibitors, primary screen, biochemical, fluorescence, strain H37Rv. 360,000 compounds, 2.3% hits. AID 588726, 2011. Fructose-bisphosphate aldolase (Mycobacterium tuberculosis (strain ATCC 25618 / H37Rv)), …. purified M. tuberculosis FBA, fluorescence read-out. inhibition, % at 1 µM; in the data active = inhibition above about 27%
A number is an active result; - = inactive; ? = inconclusive; . = not tested or not shown; + = active, no number. Cut-off read from the data, not from the text of the source, unless noted: active = inhibition above about 30%; inconclusive = no clear call, values can overlap the other calls; inactive = below that.

SMILES	GDH-TPI inh	Bead autofluor	Anthrax LF inh2	BoNT F protease	BoNT-A LC inh2	Mtb FBA inh
CN1CCc2[nH]c3ccc(C(=O)NN)cc3c2C1	-	20838	-	-	-	-
Cc1ccc2c(c1)[nH]c1c(=O)n(CCN3CCCCC3)cnc12	-	-	-	-	-	-
CCOc1cc(NC(=S)Nc2ccccc2)c(OCC)cc1NC(=O)c1ccccc1	-	23797	-	-	-	-
CCOC(=O)C(C)Sc1ncnc2nc[nH]c12 (stereo not drawn)	-	24038	-	-	?	-
N#CCCN(Cc1cccnc1)C(=S)NC1CC2C=CC1C2 (stereo not drawn)	-	-	-	-	-	-
Cn1nc(C(F)(F)F)c(C(=O)Nc2ccc(F)cc2F)c1Sc1ccc(C(F)(F)F)cc1	-	22356	-	-	-	-
CCCNS(=O)(=O)c1cc2c3c(c1)CCN3C(=O)CC2	-	-	-	-	-	-
COc1ccccc1-c1cc(C(=O)N/N=C/c2ccc(C)o2)c2ccccc2n1	49	-	-	-	-	-
O=C(N/N=C/c1ccc(Cl)cc1)c1cc2c(s1)-c1ccccc1CC2	-	-	-	-	-	-
CNc1cnc(-c2cccc(C(=O)N3CCOCC3)c2)cn1	-	-	-	-	-	134.8
O=S1(=O)CCC(NS(=O)(=O)/C=C/c2ccccc2)C1 (stereo not drawn)	-	22642	-	-	-	-
N#Cc1cc2c(=O)n3ccccc3nc2n(CCCN2CCOCC2)c1=O	-	-	-	-	-	+
O=C(O)c1cc2c(s1)-c1ccccc1CC2	51.9	-	-	-	-	190.8
CC(Oc1ccc(F)cc1)C(=O)N(CCC1=CCCCC1)c1c(N)n(Cc2ccccc2)c(=O)[nH]c1=O (stereo not drawn)	-	-	-	-	-	-
CCOC(=O)c1c(C)[nH]c(C(=O)N/N=C\c2ccccc2O)c1C	-	-	-	-	-	-
CC(C)CC(NC(=O)c1ccc(C#CC(C)(C)O)s1)C(=O)O (stereo not drawn)	-	-	-	-	-	-
CCCCOC(=O)c1ccc(-c2ccc(/C=N/NC(=S)NCC)o2)cc1	-	16266	-	-	?	-
C[C@H](NC(=O)[C@@H]1CSC2c3ccccc3C(=O)N21)C(=O)NCc1c(F)cccc1Cl (stereo partly drawn)	-	-	-	-	-	-
COc1ccc(NC(=S)N2CCN(S(=O)(=O)c3ccc(OC)cc3)CC2)cc1	-	-	-	-	-	-
CCC(Sc1nc2cc3c(cc2c(=O)n1Cc1ccco1)OCO3)C(=O)Nc1ccccc1OC (stereo not drawn)	-	23027	-	-	?	-
O=P(Cc1ccccc1O)(c1ccccc1)c1ccccc1	-	-	-	-	-	-
COc1ccc(-n2c(-c3ccccc3)cc3c2CCCC3=O)cc1	-	22566	-	-	?	-
Cc1cccc2c(N)c3c(nc12)CCCC3 (tested in a mixture with another compound)	-	-	-	-	-	-
CCOc1ccc(N(Cc2cc3ccc(C)cc3[nH]c2=O)S(C)(=O)=O)cc1	-	22539	-	-	-	-
CC(C)c1ccc(S(=O)(=O)NC2CCS(=O)(=O)C2)cc1 (stereo not drawn)	-	?	-	-	-	-
SMILES	GDH-TPI inh	Bead autofluor	Anthrax LF inh2	BoNT F protease	BoNT-A LC inh2	Mtb FBA inh
CC(C)C(=O)c1cn(CC(=O)N2CCCc3ccccc32)c2ccccc12	-	23272	-	-	?	-
CC[C@]12c3[nH]c4cc(-c5ccco5)ccc4c3CCN1C(=O)[C@@H](CC(=O)NC/C=C(\C)CCC=C(C)C)C[C@@H]2C(=O)N1CCN(C(=O)C2CC2)CC1	-	-	-	-	-	-
O=c1cc(Nc2ccc3c(c2)OCCO3)[nH]c(=O)n1C1CCCCC1	-	-	-	-	-	-
COc1cc(C=O)ccc1OCc1c(C)noc1C	-	21666	-	-	-	-
O=S(=O)(Nc1ccc(Cc2ccncc2)cc1)c1ccc(Cl)c(Cl)c1	-	16421	-	-	-	-
CCn1c(SCC(N)=O)nnc1-c1cc2c(C)nn(-c3ccccc3)c2s1	-	23213	-	-	-	-
CO[C@H]1C=CO[C@@]2(C)Oc3c(C)c(O)c4c(O)c(c(C=NN5CCN(C)CC5)c(O)c4c3C2=O)NC(=O)C(C)=CC=C[C@H](C)[C@H](O)[C@@H](C)[C@@H](O)[C@@H](C)[C@H](OC(C)=O)[C@@H]1C	40.1	-	-	-	-	-
COC(=O)C1=C(C)NC2=C(C(=O)CCC2)C1c1ccc(-c2ccsc2C(=O)OC)o1 (stereo not drawn)	49.7	-	-	?	-	-
CC(=O)NC12CC3CC(CC(CC(=O)O)(C3)C1)C2	-	21352	-	-	-	-
O=C(O)c1cccc(C(=O)O)c1	-	-	-	-	-	-
O=C(COC(=O)c1ccccn1)NC1CCCCC1	-	-	-	?	-	-
Cc1ccc2nc3c(cc(C(=O)NCC4CCCO4)c(=N)n3C3CCCC3)c(=O)n2c1 (stereo not drawn)	-	-	-	-	-	+
COc1ccc(COc2ccsc2C(=O)Nc2ccc(Cl)cc2)cc1	-	19044	-	-	-	-
CC(C)C(=O)N1CCC1(C)C(=O)Nc1ccc(-n2cncn2)cc1 (stereo not drawn)	-	-	-	-	-	-
Cc1c(C(=O)NCc2ccco2)oc2ccccc12	-	-	-	-	-	-
CC(C)Cc1nnc(NC(=O)c2ccc(-n3cncn3)c([N+](=O)[O-])c2)s1	-	-	-	-	-	-
Cc1ccc(/C=C/c2onc(C)c2S(=O)(=O)N2CCC(C(=O)N3CCCCC3)CC2)cc1	-	-	-	-	-	-
Cc1cc(Cl)c(S(=O)(=O)NC(C(=O)O)C(C)C)cc1OCC(=O)NC1CCCCC1 (stereo not drawn)	-	20262	-	-	?	-
COc1cccc(C(=O)NCC2CCN(c3ccc(S(=O)(=O)N4CCOCC4)cc3)CC2)c1	-	-	-	-	-	-
COc1ccc(-c2nsc(C(=O)N(c3ccc(F)cc3)C(C(=O)NC3CCCC3)c3ccc(OC)cc3)c2N)cc1 (stereo not drawn)	31	23904	-	-	-	-
COc1ccc(C(=O)CC(=O)c2ccccc2O)cc1	-	-	-	?	-	171
CCOc1ccccc1Nc1nc2ccccc2n2cnnc12	-	-	-	-	-	-
Cc1ccc(N(Cc2ccccc2)C(=O)c2cc(S(=O)(=O)N3CCOCC3)ccc2F)cc1	-	-	-	-	-	-
COc1cc2oc(=O)cc(-c3ccc(-c4ccc(CO)cc4)cc3)c2c(OC)c1OC	-	-	-	-	-	-
Cc1nc2ccc(NC(=O)N3CCOCC3)cc2s1	-	-	-	-	-	-
SMILES	GDH-TPI inh	Bead autofluor	Anthrax LF inh2	BoNT F protease	BoNT-A LC inh2	Mtb FBA inh
CCOC(=O)c1c(C)[nH]c(C=C2C(=O)CCCC2=O)c1O	-	-	-	-	-	-
Nc1ccccc1SCc1cn2cccnc2n1	-	-	-	-	-	-
O=c1cc(C(F)(F)F)nc(-c2ccccc2)[nH]1	-	21831	-	-	?	-
COc1cccc(C(=O)Nc2ccc3c(c2)C(=O)N(CCC(=O)O)C3=O)c1	-	20871	-	-	?	-
CCCCn1c(SCC(=O)NC(C)(C)C)nnc1-c1ccco1	-	-	-	-	-	-
N#CC1=C(Nc2ccc(Br)cc2)CCC1	-	16939	-	-	-	-
